Measurements as given in the supplement of paper PMC5499739.
Over roughly 16,000 sequences, “Z-score” has its median near -0.37; the highest 2% begin near 3.2. The full list was thinned out, with the highest values kept by preference.

System: RBM10 RRM1-ZnF (GST-tagged construct)
Experiment: RNAcompete 7-mer binding Z-score; higher = stronger binding preference
Outline: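 A one-sided Z-score for enrichment, taken across the probes containing each heptamer motif, was assigned to every such motif. The RNA came from a designed pool of 241 399 sequences up to 41 nt (1.5 nmol), bound by 20 pmol of GST-tagged RBM10 constructs in 1 ml Hepes pH 7.8 buffer with glutathione Sepharose beads for 30 min at 4°C. Four 2-min washes at 4°C preceded identification of bound RNA by microarray hybridisation.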

Sequence | RNAcompete 7-mer binding Z-score
GAGGCCG | 0.0723
GGAGCGG | 4.52
GGAGCGA | 2.71
UGGAUAA | 1.15
UGGAGGU | 2.84
CGGGUAU | 1.59
CAACGAU | -0.409
CUUACCC | -0.792
UGGUGAU | 1.2
GGUGGUC | 2.06
UGUGGUU | 1.84
GGGGGAC | 2.25
GAUGGAU | 2.6
GGGGUGA | 4.16
GGGUAGA | 3.74
UAGGGAA | 3.15
GAUAAGU | 0.313
AAUGGAG | 3.43
UGCGGGU | 2.92
UUAACGU | -0.324
GCGGGUA | 2.88
CAGCUCG | -0.704

Sequence | RNAcompete 7-mer binding Z-score
UUAGAAU | -0.152
GCUGGGA | 2.03
UUAUCAG | -0.399
GUGAGGA | 2.69
CGGGAUG | 2.48
UUAUAAC | -0.704
CGAAAGG | 2.19
GAGGUGG | 3.35
AGAGGGG | 2.11
UGGUUAG | 2.24
UGGCGGU | 1.49
UGGGGAA | 3.66
UUGCCGC | -0.662
CUACAUG | -0.591
AUCGGCC | -0.62
GGGAAAG | 4.79
CAAUGGG | 2.34
AGAGUGG | 2.81
UCAUCCG | -0.808
CCAAUCU | -0.802
UAUAGGC | 0.196
AGAUGCG | 0.111

Sequence | RNAcompete 7-mer binding Z-score
GGGCGAG | 3.37
AUGAAGG | 2.96
GGUUGUG | 2.29
GGGAGGC | 2.92
AAGGUAA | 2.97
AAUGGUG | 2.79
GAAGUGG | 3.46
CGCAUAC | -0.61
AGAAGGG | 3.86
GUGGGAC | 2.35
UGCGGGC | 1.13
AAGGGUC | 1.72
GGACAAU | 0.927
CGGUUAG | 0.881
AAUUUCG | -0.607
CGUAUGC | -0.542
GAGGAAG | 3.26
AAGGUUU | 2.51
AUCCGGU | -0.227
GGUUAGU | 1.7
CAGGGAA | 2.96
CCUAAGG | -0.344

Sequence | RNAcompete 7-mer binding Z-score
CCGGAGC | 0.0625
UGGGUCU | 1.12
AAGGGAU | 3.65
GUGGGGC | 3.52
GGAUGGU | 3.9
UAGGUCC | -0.165
ACGCCAU | -0.665
GCAUGGC | 0.176
CUCAAUC | -0.769
UGGGCGC | 1.16
CCCACUG | -0.483
CAUCUCA | -0.798
CCAGGGU | 1.29
AAUUUGA | -0.399
UUGAGGC | 0.115
CGGGAAU | 1.68
CAGUGGA | 1.38
CACGGGG | 2.66
UUGGGGG | 3.56
UGUUGUC | -0.574
GGACUAU | 0.000789
GUUGAGC | 0.706

Sequence | RNAcompete 7-mer binding Z-score
AAAGGUG | 3.71
GGUAGGG | 4.7
UUCGUUG | -0.162
AACGGCA | 0.42
GUGGAAA | 2.63
ACGGUGG | 2.76
UGGAUAU | 1.17
UGAAGGA | 2.99
UUUUAUC | -0.873
CCUAGUG | -0.266
UAACUAU | -0.617
AUGGAUU | 1.71
UCGCACU | -0.565
UAGGGGG | 3.97
CGGAAGG | 2.53
AGGGAUC | 1.02
UGGGGCG | 2.54
GGGUGGC | 2.89
CGGGUGU | 2.14
UGGGGAG | 3.36
AAGGAAG | 3.84
AUGGGAA | 3.97
